# Publication PMC11995724, “Antibiotic target discovery by integrated phenotypic and activity-based profiling of electrophilic fragments” (Cell chemical biology, 2025)
# Among all 3,200 compounds or so, about 110 (3.4%) showed an effect of 50% or more. Many of the other results were omitted from the sample, so strong results are more common in it than they were.
# Tested on: T1, V. cholerae SAD30
# T1 construct: SAD30
# Set-up: species or system S. aureus MSSA476 (TSB) or V. cholerae SAD30 (LB); 384-well bacterial growth screen at 25 uM, OD600 relative to DMSO control
# Settings: relative growth, OD600, LB; 25 µM; inhibitor
row,Structure (SMILES),% of control remaining [%]
1,"O=C(CCl)c1cscn1 [10-L08, 2-chloro-1-(1,3-thiazol-4-yl)ethan-1-one]",0
2,"C=CC(=O)N1CCC(C(=O)NC2CCCc3cc(F)ccc32)CC1 (stereo not shown) [2-K18, N-(6-fluoro-1,2,3,4-tetrahydronaphthalen-1-yl)-1-(prop-2-enoyl)piperidine-4-carboxamide]",78.153
3,"C=CC(=O)N1CCC(C(=O)Oc2ccc(NC(C)=O)cc2)CC1 [3-M16, 4-acetamidophenyl 1-(prop-2-enoyl)piperidine-4-carboxylate]",96.1478
4,"C=CC(=O)N1CC[C@H](NS(C)(=O)=O)C1 [2-H21, N-[(3S)-1-(prop-2-enoyl)pyrrolidin-3-yl]methanesulfonamide]",102.239
5,"CC(C)Cn1c(N)c(C(=O)CCl)c(=O)[nH]c1=O [10-F08, 6-amino-5-(2-chloroacetyl)-1-(2-methylpropyl)-1,2,3,4-tetrahydropyrimidine-2,4-dione]",101.305
6,"COc1cc([N+](=O)[O-])ccc1N1C(=O)C=CC1=O [10-H13, 1-(2-methoxy-4-nitrophenyl)-2,5-dihydro-1H-pyrrole-2,5-dione]",24.625
7,"Cc1cc(C(=O)CCl)c(C)n1-c1ccc(OC(F)(F)F)cc1 [10-G04, 2-chloro-1-{2,5-dimethyl-1-[4-(trifluoromethoxy)phenyl]-1H-pyrrol-3-yl}ethan-1-one]",98.344
8,"CN(CCOc1ccc(Cl)cc1)C(=O)CCl [5-D16, 2-chloro-N-[2-(4-chlorophenoxy)ethyl]-N-methylacetamide]",80.0252
9,"CC(Cl)C(=O)Nc1ccc(S(=O)(=O)N2CCCCC2)cc1 (stereo not shown) [4-A12, 2-chloro-N-[4-(piperidine-1-sulfonyl)phenyl]propanamide]",95.234
10,"CSc1ccccc1NC(=O)CN(C)C(=O)CCl [4-L03, 2-chloro-N-methyl-N-({[2-(methylsulfanyl)phenyl]carbamoyl}methyl)acetamide]",116.282
11,"CC(C)NC(=O)C(C#N)=Cc1ccccc1 [8-L05, 2-cyano-3-phenyl-N-(propan-2-yl)prop-2-enamide]",76.8865
12,"COc1cc(Cl)c(C)cc1NC(=O)C(C)Cl (stereo not shown) [6-C15, 2-chloro-N-(4-chloro-2-methoxy-5-methylphenyl)propanamide]",86.6054
13,"O=C(CCl)N1CC(Cc2ccc(F)cc2F)C1 [5-G20, 2-chloro-1-{3-[(2,4-difluorophenyl)methyl]azetidin-1-yl}ethan-1-one]",89.2718
14,"Cc1ccc(C)c(N2C(=O)C=CC2=O)c1 [10-F13, 1-(2,5-dimethylphenyl)-2,5-dihydro-1H-pyrrole-2,5-dione]",31.3267
15,"O=C(CCl)N1C[C@@H]2C[C@H]1CN2c1ccccc1 [5-E22, 2-chloro-1-[(1S,4S)-5-phenyl-2,5-diazabicyclo[2.2.1]heptan-2-yl]ethan-1-one]",106.756
16,"CC(Cl)C(=O)Nc1cc(C(F)(F)F)ccc1Cl (stereo not drawn) [4-N15, 2-chloro-N-[2-chloro-5-(trifluoromethyl)phenyl]propanamide]",99.8922
17,"CC(C)NC(=O)C(C#N)=Cc1ccc(C(F)(F)F)cc1 [8-L13, 2-cyano-N-(propan-2-yl)-3-[4-(trifluoromethyl)phenyl]prop-2-enamide]",68.3209
18,"CC(Cl)C(=O)c1ccc(NS(C)(=O)=O)cc1 (stereo not shown) [10-A08, N-[4-(2-chloropropanoyl)phenyl]methanesulfonamide]",98.4999
19,"O=C(CCl)Cc1ccc(C(F)(F)F)cc1 [10-C19, 1-chloro-3-[4-(trifluoromethyl)phenyl]propan-2-one]",79.6415
20,"O=S(=O)(CC=C(Cl)Cl)N1CCSSCC1 [10-P19, 5-(3,3-dichloroprop-2-ene-1-sulfonyl)-1,2,5-dithiazepane]",92.5774
21,"CC(=O)NCCc1ccc(C(=O)CCl)cc1 [10-N03, N-{2-[4-(2-chloroacetyl)phenyl]ethyl}acetamide]",115.8
22,"Cn1ncc(C(=O)CCl)n1 [10-J10, 2-chloro-1-(2-methyl-2H-1,2,3-triazol-4-yl)ethan-1-one]",112.838
23,"CSc1ccc(C(=O)CCl)cc1 [10-E07, 2-chloro-1-[4-(methylsulfanyl)phenyl]ethan-1-one]",0
24,"O=C(CCl)N(Cc1ccc(Cl)cc1)C12CC3CC(CC(C3)C1)C2 [4-H07, N-(adamantan-1-yl)-2-chloro-N-[(4-chlorophenyl)methyl]acetamide]",55.3806
25,"O=C(CCl)N1N=C(c2cccs2)CC1c1cccc(O)c1 (stereo not drawn) [6-L04, 2-chloro-1-[5-(3-hydroxyphenyl)-3-(thiophen-2-yl)-4,5-dihydro-1H-pyrazol-1-yl]ethan-1-one]",102.076

row,Structure (SMILES),% of control remaining [%]
1,"O=C1C=CC(=O)N1c1cnccn1 [10-P07, 1-(pyrazin-2-yl)-2,5-dihydro-1H-pyrrole-2,5-dione]",97.4089
2,"N#CC(=Cc1cccc2ccccc12)C(=O)NC1CC1 [9-O03, 2-cyano-N-cyclopropyl-3-(naphthalen-1-yl)prop-2-enamide]",97.2808
3,"CSc1cccc(-n2c(C)cc(C(=O)CCl)c2C)c1 [10-J16, 2-chloro-1-{2,5-dimethyl-1-[3-(methylsulfanyl)phenyl]-1H-pyrrol-3-yl}ethan-1-one]",105.825
4,"Cc1ccc(N2C(=O)C=CC2=O)c(C)c1 [10-N07, 1-(2,4-dimethylphenyl)-2,5-dihydro-1H-pyrrole-2,5-dione]",22.5989
5,"Cc1cccc(NC(=O)NC(=O)CCl)c1C [4-D21, 3-(2-chloroacetyl)-1-(2,3-dimethylphenyl)urea]",104.033
6,"CCn1cc(N2C(=O)C=CC2=O)cn1 [10-I21, 1-(1-ethyl-1H-pyrazol-4-yl)-2,5-dihydro-1H-pyrrole-2,5-dione]",56.731
7,"CC(Cl)C(=O)N1Cc2ccccc2OCC1C (stereo not drawn) [7-F11, 2-chloro-1-(3-methyl-2,3,4,5-tetrahydro-1,4-benzoxazepin-4-yl)propan-1-one]",75.731
8,"O=C(CCl)Cc1ccc(F)c(F)c1 [10-O17, 1-chloro-3-(3,4-difluorophenyl)propan-2-one]",19.3259
9,"C=CC(=O)N1CCC(C(=O)N[C@H]2CC[C@@H]2O)(c2ccccc2)CC1 (racemic) [3-G08, rac-N-[(1R,2R)-2-hydroxycyclobutyl]-4-phenyl-1-(prop-2-enoyl)piperidine-4-carboxamide]",93.3248
10,"C=CC(=O)Nc1c(OC)nc(Cl)nc1OC [1-B14, N-(2-chloro-4,6-dimethoxypyrimidin-5-yl)prop-2-enamide]",48.0864
11,"Cc1oc(C(N)=O)cc1C(=O)CCl [10-M05, 4-(2-chloroacetyl)-5-methylfuran-2-carboxamide]",20.4169
12,"Cn1ccnc1C(=O)CCl [10-C15, 2-chloro-1-(1-methyl-1H-imidazol-2-yl)ethan-1-one]",101.461
13,"COC(=O)c1cccc(C(=O)CCl)c1 [10-I11, methyl 3-(2-chloroacetyl)benzoate]",32.4177
14,"N#CC(=Cc1cccc(Cl)c1Cl)C(=O)NCCc1ccccc1 [8-J06, 2-cyano-3-(2,3-dichlorophenyl)-N-(2-phenylethyl)prop-2-enamide]",78.9259
15,"C=CC(=O)N(C)CC(=O)NCc1c(O)nnc(C)c1C [2-I20, N-({[(3-hydroxy-5,6-dimethylpyridazin-4-yl)methyl]carbamoyl}methyl)-N-methylprop-2-enamide]",95.9085
16,"COc1cccc(NC(=O)C(C)Cl)c1 (stereo not shown) [6-I03, 2-chloro-N-(3-methoxyphenyl)propanamide]",100.863
17,"O=C(CCl)Cc1cccc(F)c1F [10-K17, 1-chloro-3-(2,3-difluorophenyl)propan-2-one]",0.1559
18,"Cc1ccc(NC(=O)C(C)Cl)cc1S(=O)(=O)N1CCOCC1 (stereo not shown) [5-D22, 2-chloro-N-[4-methyl-3-(morpholine-4-sulfonyl)phenyl]propanamide]",107.429
19,"C=CC(=O)N[C@H]1CCO[C@@H]1c1ccnn1C(C)C (racemic) [3-K05, rac-N-[(2R,3R)-2-[1-(propan-2-yl)-1H-pyrazol-5-yl]oxolan-3-yl]prop-2-enamide]",98.7943
20,"CC(=O)Nc1cccc(N2C(=O)C=CC2=O)c1 [10-D09, N-[3-(2,5-dioxo-2,5-dihydro-1H-pyrrol-1-yl)phenyl]acetamide]",85.564
21,"CC(Cl)C(=O)N(C)CCOc1ccc(Cl)cc1 (stereo not shown) [6-C12, 2-chloro-N-[2-(4-chlorophenoxy)ethyl]-N-methylpropanamide]",74.0165
22,"O=C(CCl)c1sccc1Cl [10-K11, 2-chloro-1-(3-chlorothiophen-2-yl)ethan-1-one]",0
23,"Cc1ccccc1NC(=O)C(C#N)=Cc1cc2c(cc1[N+](=O)[O-])OCO2 [9-P11, 2-cyano-N-(2-methylphenyl)-3-(6-nitro-1,3-dioxaindan-5-yl)prop-2-enamide]",84.5003
24,"O=C(CCl)Nc1cc2c(cc1[N+](=O)[O-])OCCCO2 [4-O05, 2-chloro-N-(8-nitro-3,4-dihydro-2H-1,5-benzodioxepin-7-yl)acetamide]",108.001
